The values below come from ChEMBL document CHEMBL3988442, “University of Dundee, Small-Polar-MMV Screening Library” (2021).

Hit rate of the full screen: of about 48,000 compounds, about 13,000 (27%) showed an effect of 50% or more. The list shows a part of the results.

The test system of the assay is Wolbachia pipientis. In words: Anti-Wolbachia Cell-Based Screen. To be noted: 5 µM. Further details: scale not given: in the data most compounds retested in dose-response had high values. It is filed as functional.
As to `O=C(N1CCCO1)[C@]12COC[C@H]1CN(Cc1cccnc1)C2.O=C(O)C(F)(F)F.O=C(O)C(F)(F)F`, the “Percent Effect” value is 2.039%. Turning to `Fc1cnccc1CN1CCC2(CCN2c2ncccn2)C1.O=C(O)C(F)(F)F` (centres undefined), the “Percent Effect” value was -1.377%. The same measure for `O=C1CO[C@@H]2CN(C3CCOCC3)C[C@H]2N1Cc1ccncc1`: 117.1%; for `O=C1NCCC12CN(CC1CC1)CC21CCNCC1` (centres undefined): -8.947%. The same measure for `COC(=O)c1ccc(C2SCC(=O)Nc3c2cnn3C(C)(C)C)cc1` (centres undefined): 111.9%. The same measure for `CC(C)c1nc(C2CCCNC2)no1.Cl` (centres undefined): -31.86%; for `CC(C)(C)n1cc(C2=CCN(CCNC(=O)c3ccccc3)CC2)cn1`: -2.502%. With `CCN(Cc1cccnc1)CC1CCCO1` (centres undefined), the “Percent Effect” value was determined as -10.66%.

As to `O=C(Cc1cnc(-c2c(Cl)cccc2Cl)s1)N1CCC2(CC1)OCCO2`, the “Percent Effect” value is given as 110.5%. In the case of `Cc1cnc(N2CCC3(CC2)CN(Cc2cccs2)CCO3)nc1.O=C(O)C(F)(F)F.O=C(O)C(F)(F)F`, the “Percent Effect” value was found to be 102.1%. Next, `Cc1nc(CC(=O)N(CCN2CCOCC2)Cc2ccco2)c(C)s1`: 5.284%.

`CC(C)N(C)Cc1cncc2c1CCN(Cc1cccs1)C2.Cl.Cl.Cl`: the “Percent Effect” value came to 94.28%. With `Cc1cc(C)c(CNc2cnc3ccccc3n2)c(=O)[nH]1`, the “Percent Effect” value is 10.07%. The same measure for `O=C(O)C(F)(F)F.O=C(O)C(F)(F)F.O=C([C@H]1CN(Cc2cccnc2)C[C@H]2OCC[C@@H]12)N1CCCO1`: -1.635%. In the case of `Cc1noc([C@@H]2C[C@H]3OCC[C@H]3N(C(C)C)C2)n1.O=C(O)C(F)(F)F`, the “Percent Effect” value amounted to 82.77%. Next, `O=C(N1CCCO1)[C@@]12CCO[C@@H]1CCN(Cc1cccnc1)C2.O=C(O)C(F)(F)F.O=C(O)C(F)(F)F`: 92.31%; `O=C(O)CC(O)(CC(=O)O)C(=O)O.O[C@@]1(c2ccccn2)CC[C@H]2CN(Cc3cccc(Cl)c3Cl)C[C@H]21`: -2.173%; `COCCn1cc(C(=O)Nc2nc3c(s2)CCC3)c2ccccc21`: 108.8%. Next, `CN1CCN(S(=O)(=O)c2ccccc2)Cc2cccnc21.O=C(O)C(F)(F)F`: 87.5%; `CN1CCO[C@@H]2CN(C(=O)c3ccc4ncccc4c3)CC[C@@H]2C1.O=C(O)C(F)(F)F.O=C(O)C(F)(F)F`: -8.044%. As for `CC(=O)N1C[C@H]2CCCC(N3CCN(c4ncccn4)CC3)[C@H]2C1.O=C(O)C(F)(F)F.O=C(O)C(F)(F)F` (some centres undefined), the “Percent Effect” value is recorded as -9.605%.

Consider `O=C(Nc1ccccc1)[C@H]1CN2CCC1C[C@@H]2Cn1cc(CO)nn1` (some centres undefined), for which the “Percent Effect” value is given as -4.286%.

On to `COCCN1CCN(Cc2cccnc2)[C@H]2CS(=O)(=O)C[C@H]21`, for which the “Percent Effect” value was 6.429%. Next, `c1cc(CN2CCOCC3(CCNCC3)C2)ccn1`: -46.48%; `Cc1ncc2c(c1CNC(=O)C1(C)CCCCO1)CCNC2` (centres undefined): 13.24%. As for `c1cc(NC2CC3(CCN(Cc4cscn4)C3)C2)ncn1` (centres undefined), the “Percent Effect” value is reported as 101.6%.

Turning to `CCCn1cc(C(=O)NCCS(N)(=O)=O)c2ccccc21`, the “Percent Effect” value is 15.61%. Consider `c1cc(CN2CC[C@H]3C[C@H](c4nc(C5CC5)cs4)O[C@@H]3C2)ccn1`, for which the “Percent Effect” value is 0.1706%. Consider `Cc1cc(CN2CC[C@H]3C(=O)N(c4ccsc4)CCO[C@H]3C2)no1.O=C(O)C(F)(F)F`, for which the “Percent Effect” value was -15.71%. The same measure for `O=C(NCC(=O)N1CCC2(CC1)OCCO2)c1ccoc1`: 92.23%.

Turning to `NCC1(c2cccc(C(F)(F)F)c2)CCOCC1`, the “Percent Effect” value was -0.8853%. The same measure for `O=C(O)C(F)(F)F.O=C(O)C(F)(F)F.O=C(O)C(F)(F)F.c1cncc(CN2CCO[C@@H]3CN(Cc4ccoc4)CC[C@@H]3C2)c1`: -22.75%; for `CC(=O)NC(C)C(=O)NCc1ccc(N2CCNC(=O)C2)cc1` (centres undefined): 100.5%.

With `CC(C)(C)c1cc(=O)[nH]c(C2(N)CCCC2)n1`, the “Percent Effect” value was 3.211%. The same measure for `N#Cc1ccc(NCCc2n[nH]c(=O)[nH]2)cc1Cl`: -5.304%; for `Cc1nc(CC(=O)N2CCN(C)CC2c2ccccc2)cs1` (centres undefined): -2.978%; for `Cc1oncc1C(=O)N[C@@H]1CN(C2CCC2)C[C@@H]2CCCO[C@@H]21.O=C(O)C(F)(F)F`: 88.41%. As to `CC(C)N1CCC2(CC1)C(=O)N(c1cccnc1)c1c(F)cccc12.Cl`, the “Percent Effect” value was found to be -0.101%.

Turning to `COc1ccc(CN2C[C@H]3CN(c4cncnc4)C(=O)[C@H]3C2)cc1.O=C(O)C(F)(F)F`, the “Percent Effect” value is recorded as -6.592%. Consider `O=C(NCc1ccccn1)[C@]12COC[C@H]1CN(C1CCC1)C2.O=C(O)C(F)(F)F.O=C(O)C(F)(F)F`, for which the “Percent Effect” value came to -13.49%. With `Cc1noc([C@]23COC[C@H]2CN(C(C)C)C3)n1.O=C(O)C(F)(F)F`, the “Percent Effect” value was -9.217%. The same measure for `COCCN1CCC12CCN(c1ncccn1)C2.O=C(O)C(F)(F)F` (centres undefined): -0.9151%; for `CNS(=O)(=O)CC(=O)NC(C)Cc1ccc(Br)cc1` (centres undefined): -6.603%.

Take `COc1ccc(CCN)cc1-c1ccc(O)cc1`: the “Percent Effect” value was determined as -1.441%. In the case of `Cc1ccc(CN2CC[C@H]3[C@H]2CC(=O)N3c2cccnc2)o1.O=C(O)C(F)(F)F.O=C(O)C(F)(F)F`, the “Percent Effect” value was 1.465%. The same measure for `Cc1nc(C2(NCc3cccc(F)c3F)CCCCC2)no1`: -2.659%; for `CC(=O)C1(c2ccccc2)CCN(C(=O)C2CNCCO2)CC1` (centres undefined): 2.674%; for `CC[C@H](C)[C@@H](CO)NC(C)Cc1ccc(C)cc1` (some centres undefined): 96.84%. The same measure for `Cc1cccnc1CCNC(=O)[C@@]12CNC[C@@H]1CN(S(C)(=O)=O)C2`: -16.39%; for `Cc1cccc(CN2CCC3(CCN(c4cccnc4)C3=O)C2)n1.O=C(O)C(F)(F)F.O=C(O)C(F)(F)F` (centres undefined): -4.819%; for `CC(C)N(C)Cc1cncc2c1CCN(Cc1ccoc1)C2.Cl.Cl.Cl`: 91.96%.

For the compound `CN1CCN(c2ccc(F)cc2C(N)=O)CC1`, the “Percent Effect” value is on record as 129.8%. The same measure for `C/C(=C\c1ccco1)CN(C)C(C)Cc1cc(C)ccn1` (centres undefined): 32.02%; for `O=C(O)C(F)(F)F.O=C(O)C(F)(F)F.O=C1N(c2cccnc2)CCC12CCCN(Cc1ccco1)C2` (centres undefined): 8.384%.
